From PubChem BioAssay AID565 (University of Pittsburgh Molecular Library Screening Center, 2006) come the findings set out here.

About 1,200 (1.8%) of roughly 65,000 compounds were called active. This is one part of a sample in which actives are shown more often than they occur. Unmarked numbers belong to inactive results. Rule as the data show it: active = inhibition above about 50%; inactive = the rest.

This test addresses Gag-Pol polyprotein (Human immunodeficiency virus type 1 group M subtype B (isolate HXB2)) (UniProt P04585). Description: blockers of HIV-1 RNase H RNA/DNA cleavage – biochemical, fluorescence, primary screen (AID 565). Particulars: RT-RNase H RNA/DNA duplex cleavage, at 10 µM, active compounds read high.
The inhibition is the change of the read-out against control, counted positive when it falls. With `c1coc(-c2nc3nc4ccccc4n3nc2-c2ccco2)c1`, the inhibition was -3.81%.

`CCOc1ccc(Cn2c(SCCCCC#N)nc3c2c(=O)n(C)c(=O)n3C)cc1OCC`: the inhibition is 29.2%.

On to `COc1cc(C2C(C(=O)c3ccc(C)o3)=C(O)C(=O)N2Cc2cccnc2)ccc1O` (stereo unspecified), for which the inhibition is 5.97%.

As to `c1ccc(-n2ncc3c2ncn2c(C4CCCCC4)nnc32)cc1`, the inhibition is -1.63%.

Take `Cc1ccc(-c2nn(-c3ccccc3)cc2CN(Cc2ccccc2)C(=O)CCC(=O)O)o1`: the inhibition is 81.7% (active).

`COc1ccc(C2C(C#N)=C(N)Oc3n[nH]c(C)c32)cc1CN1CCN(c2ccc(F)cc2)CC1` (stereo unspecified): the inhibition was -5.93%.

Turning to `COc1ccc(Cl)cc1NC(=O)c1oc(C)nc1C`, the inhibition is 12.9%.

On to `CCc1nnc(NC(=O)CSc2nnc(COc3ccc(C#N)cc3)n2-c2ccccc2)s1`, for which the inhibition was 60.1% (active).

For the molecule `c1cnn(-c2cc(N3CCOCC3)ncn2)c1`, the inhibition was -2.75%.

For `COC(=O)Nc1ccc(S(=O)(=O)N(C)CC(F)(F)C(F)F)cc1`, the inhibition is -4.49%.

`Cc1nc(C)c(C(=O)Nc2cccc(C)c2C)o1`: the inhibition was 52.9% (active).

`CCC(C)Sc1nc2c(c(=O)[nH]c(=O)n2C)n1CC(O)COc1cccc2ccccc12` (stereo unspecified): the inhibition is 76.5% (active).

On to `COc1ccccc1NC(=O)CN1CCN(S(=O)(=O)c2ccc(Br)cc2)CC1`, for which the inhibition is -1.95%.

Consider `Cc1noc(C)c1CSc1nc2cc(S(=O)(=O)N3CCOCC3)ccc2o1`, for which the inhibition was 86.2% (active).

With `CCN(CC)S(=O)(=O)c1ccc2nc(CSc3nnnn3-c3ccc(O)cc3)[nH]c2c1`, the inhibition is 10.6%.

For the molecule `CC(=O)Nc1nonc1-c1nc2ccccc2n1Cc1ccccn1`, the inhibition was -10.2%.

`Cc1cc(Nc2ccccc2)n(CCC#N)n1`: the inhibition is -2.42%.

Turning to `Cc1ccc(-c2nnc(SC(C)C#N)n2N)cc1` (stereo unspecified), the inhibition is -0.02%.

Turning to `Cc1cccn2c(=O)c3cc(C(=O)NCc4ccccn4)n(C)c3nc12`, the inhibition was -10.5%.

As for `O=C(CC1Nc2ccccc2NC1=O)Nc1ccccc1` (stereo unspecified), the inhibition was -4.38%.

On to `Cc1ccc(C(=O)NC2CCN(C(=O)N3CCOCC3)CC2)cc1`, for which the inhibition was -0.08%.

For `O=C(NCc1ccccn1)c1ccc2nc(-c3ccco3)c(-c3ccco3)nc2c1`, the inhibition is 87.7% (active).

As for `CCCCc1nc2ccccc2c(=O)n1NC(=O)c1c(O)c2cccc3c2n(c1=O)CC3`, the inhibition was 4.26%.

Take `CC(=O)N1CCN(CCN=CC2=C(O)CC(C)(C)CC2=O)CC1`: the inhibition was -3.55%.

On to `Cc1ccccc1NC(=O)c1ccccc1`, for which the inhibition was -3.87%.

As to `CCCCn1c(SCc2ncc(-c3ccccc3)o2)nc2cc(S(N)(=O)=O)ccc21`, the inhibition was -15.2%.

With `O=C(c1ccc2c(c1)OCO2)N1CCNc2ccccc2C1`, the inhibition is -5.92%.

Turning to `O=C(NCc1ccccn1)c1cc2ccccc2oc1=O`, the inhibition is -3.63%.

In the case of `COc1ccc(OC)c(Nc2nc(-c3ccc(O)c(O)c3)cs2)c1`, the inhibition was 71.9% (active).

Turning to `Cc1csc(NC(=O)NC2(C(F)(F)F)Oc3ccccc3O2)n1`, the inhibition was 74.1% (active).

For the molecule `O=C(Nn1cc(C(=O)N2CCN(c3ccccc3F)CC2)c2ccccc2c1=O)c1cnccn1`, the inhibition is -2.41%.

`Cn1c(=O)[nH]c(=O)c2c1nc(N1CCCCCC1)n2CC(=O)c1ccccc1`: the inhibition was 1.85%.

Regarding `Cc1cccc(-n2c(N)c(C(=O)N3CCN(C)CC3)sc2=S)c1`, the inhibition is 90.6% (active).

For the molecule `CCC(=O)Nc1sc(C(=O)N2CCCCC2)c(C)c1C#N`, the inhibition was 0.57%.

On to `CC1=C(C(N)=O)C(c2ccc3c(c2)OCO3)n2nc(-c3cccc(C)c3)nc2N1` (stereo unspecified), for which the inhibition is 0.45%.

As for `FC(F)(F)c1cc(-c2ccco2)nc(N2CCOCC2)n1`, the inhibition was -9.98%.

As to `Cc1cccc(NC(=O)C2CCCN2S(=O)(=O)c2ccc(F)cc2)c1C` (stereo unspecified), the inhibition was -5.03%.

For `COc1cc2c(cc1NC(=O)CN1CCN(S(=O)(=O)c3ccc(F)cc3)CC1)oc1ccccc12`, the inhibition was 56.4% (active).

`CCCCCCn1c(SCC(=O)c2ccccc2)nc2c1c(=O)[nH]c(=O)n2C`: the inhibition is 54.7% (active).

For `COCCCNC(=O)COc1cc(C)c(Cl)c(C)c1`, the inhibition was -96.5%.

For the molecule `COc1ccc(N(Cc2cc3cc(OC)ccc3[nH]c2=O)S(C)(=O)=O)cc1`, the inhibition is -0.75%.

Regarding `CCCCC(=O)N1CC2(C)CN(C(=O)CCCC)CC(C)(C1)C2=O`, the inhibition was -4.52%.

On to `Cn1c(=O)[nH]c(=O)c2c1nc(Br)n2CCCCSc1nc2ccccc2o1`, for which the inhibition was 19.8%.

Turning to `CCOC(=O)N1CCN(CC(=O)n2c(C)c(C)c3ccccc32)CC1`, the inhibition is -3.69%.

For `Cc1cc(C)nc(NC2=NCC(=O)N2c2ccc(Cl)cc2)n1`, the inhibition was 4.35%.

`Cn1c(CC(=O)Nc2ccccc2)nnc1SCC(=O)c1ccccc1`: the inhibition is 50.1% (active).

`CSCCC(Nc1nc2ccccc2s1)C(=O)O` (stereo unspecified): the inhibition is -3.78%.

For the molecule `COCc1cc(C)nc(Nc2cc(C)ccc2C)c1C#N`, the inhibition is -17%.

Turning to `N#CCCn1cnc2ccccc21`, the inhibition was -0.17%.

As to `CC1(C)CC(=O)C2=C(C1)NCN(CCCN1CCOCC1)C2`, the inhibition is -6.75%.

`O=c1nc2s/c(=C\c3ccco3)c(=O)n2nc1Cc1ccccc1`: the inhibition was 5.64%.

Take `Oc1ccc2nc(Cc3ccccc3)[nH]c2c1`: the inhibition is -7.13%.

Regarding `CCc1c(C)sc(NC(=O)c2ccc(Br)o2)c1C(=O)OC`, the inhibition is -67.1%.

Consider `CCc1c(C)[nH]c(=S)c(C#N)c1C`, for which the inhibition was 84.3% (active).

As for `CCC1(C)N(O)C(C)(C)C(c2ccc(OC)cc2)=[N+]1[O-]` (stereo unspecified), the inhibition is -6.14%.

With `COCCNC(=O)COc1ccc(C)c(C)c1`, the inhibition is -5.41%.

On to `O=C(Nc1nccs1)C1CCCN1S(=O)(=O)c1cccc2cccnc12` (stereo unspecified), for which the inhibition was -30.1%.

Consider `COC(=O)c1sc(=S)n(-c2ccccc2)c1N`, for which the inhibition is 88.6% (active).

`CC(=O)Nc1cccc2c1[n+]([O-])c(C)c(C)[n+]2[O-]`: the inhibition was -5.6%.

`CN(C)c1cc(N)c2ccccc2n1` (tested in a mixture with another compound): the inhibition was -10%.

On to `c1ccc(Cc2nn3c(Cn4cnc5ccccc54)nnc3s2)cc1`, for which the inhibition is 82.6% (active).

For the molecule `CCOC(=O)c1sc(=S)n2c1[nH]c(=O)c1ccc(C(=O)OC)cc12`, the inhibition is 93.6% (active).

Consider `O=C(c1ccccc1)N1CCN(C(=O)N2CCCCC2)CC1`, for which the inhibition is -10.1%.

For `N#Cc1ccccc1-n1c(N)c(C(=O)N2CCCC2)sc1=S`, the inhibition is 68% (active).

Consider `CCS(=O)(=O)N1CCCC(C(=O)NCc2ccc(C)cc2)C1` (stereo unspecified), for which the inhibition was -25.4%.

For `O=C(Nc1ccc2c(c1)OCCO2)C1CCCN(c2ncccn2)C1` (stereo unspecified), the inhibition was 7.08%.

As to `COc1ccc(CCn2c(=N)c(C(=O)NCc3ccco3)cc3c(=O)n4cccc(C)c4nc32)cc1`, the inhibition was 64.2% (active).

Consider `O=C(NCCC1=CCCCC1)C1CCN(Cc2cnn(-c3ccccc3)c2-n2cccc2)CC1`, for which the inhibition is -3.34%.

`COC(=O)C1=C(C)OC(N)=C(C#N)C1c1cc(OC)ccc1OC` (stereo unspecified): the inhibition was -6.95%.

On to `CCOc1ncccc1C(=O)OCc1cn2cc(Cl)ccc2n1`, for which the inhibition was -19.9%.

Take `CCCCC(=O)N(c1ccc(OC)cc1)C1C=CS(=O)(=O)C1` (stereo unspecified): the inhibition is -0.43%.

With `CN(C(=O)CSc1nnnn1-c1ccccc1)C1CCCCC1`, the inhibition was -7.53%.

With `CCOC(=O)c1ccc(CS(=O)c2ccc(Cl)cc2)o1` (stereo unspecified), the inhibition is -8.12%.

Regarding `Clc1ccccc1CSc1nnc(-c2ccco2)c(-c2ccco2)n1`, the inhibition was 55.3% (active).

Take `CCOC(=O)Cn1c(CN(Cc2ccccc2)Cc2ccccc2)nc2c1c(=O)[nH]c(=O)n2C`: the inhibition was -4.21%.

With `COC(=O)N(c1ccc(OC)cc1)P1(=S)OCCC(C)O1` (stereo unspecified), the inhibition was 94.7% (active).

In the case of `Cc1nn2c3ccccc3nc2n(C)c1=O`, the inhibition was -8.5%.

`CCN(CC)S(=O)(=O)c1ccc2nc(COC(=O)c3n[nH]c4ccccc34)[nH]c2c1`: the inhibition is 55.6% (active).

With `CCN(CC)c1ccc2cc(C(=O)O)c(=O)oc2c1`, the inhibition is -8.5%.

Take `N#C/C(=C1\CCCN1)c1nc(-c2ccccc2)cs1`: the inhibition was -34%.

With `Cc1cnc(NC(=O)CSc2nnc(-c3ccccc3)n2Cc2ccccc2)s1`, the inhibition is -0.4%.

On to `COc1ccc(N2CCN(CCNC(=O)CCN3C(=O)COc4ccccc43)CC2)cc1`, for which the inhibition is 7.09%.

As to `CCN(CC)P(=O)(/C(Cl)=C\Nc1c(C)n(C)n(-c2ccccc2)c1=O)N(CC)CC`, the inhibition is -5.1%.

With `CCCOC(=O)Nc1ccccc1C(N)=O`, the inhibition is -29.1%.

`O=C1c2cccnc2C(=O)N1Cc1cccs1`: the inhibition was -2.26%.

Regarding `Cc1cccc(NC(=O)CSc2nnc(CCCCCNC(=O)OC(C)(C)C)o2)c1C`, the inhibition was -13.1%.

For the molecule `CCCS(=O)(=O)N1CCCC(C(=O)NCCN2CCCCC2C)C1` (stereo unspecified), the inhibition is -24.4%.

For `O=C(Nc1nc(-c2ccc3c(c2)OCO3)cs1)c1ccncc1`, the inhibition is -9.11%.

As for `CCOc1ccc(N(CC(=O)OC)S(=O)(=O)c2c(C)noc2C)cc1`, the inhibition is -2.65%.

Regarding `O=P(O)(CN1CCCCC1)CN1CCCCC1`, the inhibition is -5.45%.

Take `CCC1(C)Cc2c(sc3nc4n(c(=O)c23)CCCS4)CO1` (stereo unspecified): the inhibition is -2.87%.

Regarding `Cc1ccc(C(=O)COc2cccc(NC(=O)c3ccco3)c2)cc1`, the inhibition was 9.47%.

With `CC1Oc2ccccc2N(Cc2cccnc2)C1=O` (stereo unspecified), the inhibition was -1.88%.

On to `CCOC(=O)c1sc(NC(=O)C(CC)Sc2nccn2C)nc1C` (stereo unspecified), for which the inhibition is 7.42%.

`O=C(O)C1CCCN(S(=O)(=O)c2cccc3cccnc23)C1` (stereo unspecified): the inhibition is -3.84%.

Turning to `CCOc1cc(S(=O)(=O)NCc2ccc3c(c2)OCO3)ccc1F`, the inhibition was -4.32%.

As to `COc1cccc(NC(=O)CN(C)S(=O)(=O)c2ccc(C)cc2)c1`, the inhibition is -3.65%.

With `Cc1ccc(OCCCC(=O)N2CCOCC2)c(C)c1`, the inhibition was -20.5%.

For the molecule `CCOC(=O)N1CCN(CC(=O)c2c(C)[nH]c3ccccc23)CC1`, the inhibition was -4.83%.

As for `COC(=O)Nc1nc2ccc(Sc3ccccc3)cc2[nH]1`, the inhibition is 82.8% (active).

On to `CS(=O)(=O)N(CC(=O)N1CCN(c2cccc(Cl)c2)CC1)c1ccccc1`, for which the inhibition is -9.31%.
